Inconclusive results are not listed. Active and inactive are the calls of the source. The call rests on the fitted dose curve; in most records, active means well fitted curve in the direction sought with a large enough effect; inconclusive means small, poorly fitted or top-dose-only effect, or another doubt; inactive means no such curve, though single readings can be large; an effect the other way counts as inactive or inconclusive.
What was measured:
[1] = qHTS for Inhibitors of Plasmodium falciparum (DD2) proliferation (AID 504314);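 further: parasite DNA measured by SYBR Green fluorescence after red cell lysis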; conditions: P. falciparum Dd2 in erythrocytes, SYBR Green growth, 72 h; series mostly up to 1.12 µM
How it was run: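 SYBR Green DNA-fluorescence growth assay: infected RBCs at 0.3% parasitemia, 2.5% hematocrit, 72 h compound exposure, 37C, 5% CO2; overnight lysis with dye at RT; normalized to 0.29 uM artemisinin and vehicle.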

[2] = qHTS for Inhibitors of Plasmodium falciparum (GB4) proliferation (AID 504315); further: nearly all actives have a fitted effect of over 50% in size; conditions: P. falciparum GB4 in erythrocytes, SYBR Green DNA, 72 h; series mostly up to 6.7 µM
How it was run: (§1)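 Parasite growth measured as SYBR Green DNA fluorescence (ex 485, em 535 nm) after overnight lysis following 72 h culture at 37 °C, 0.3% parasitemia, 2.5% hematocrit. Values normalized against DMSO and 0.29 uM artemisinin controls, with plate-stack correction.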

[3] = qHTS for Inhibitors of Plasmodium falciparum (7G8) proliferation (AID 504316); further: nearly all actives have a fitted effect of over 65% in size; conditions: P. falciparum 7G8 in erythrocytes, SYBR Green DNA, 72 h; series mostly up to 6.7 µM
How it was run: as §1

[4] = qHTS for Inhibitors of Plasmodium falciparum (HB3) proliferation (AID 504318); further: nearly all actives have a fitted effect of over 60% in size; conditions: P. falciparum HB3 in erythrocytes, SYBR Green DNA, 72 h; series mostly up to 7.21 µM
How it was run: as §1

[5] = qHTS for Inhibitors of Plasmodium falciparum (CP250) proliferation (AID 504320); conditions: P. falciparum CP250 in erythrocytes, SYBR Green DNA, 72 h; series mostly up to 6.7 µM
How it was run: as §1

Measured: Potency

COC/C=C/C1=CC2=CC(=O)C(C)(OC(=O)c3cnc4ccccc4n3)C(=O)C2=CN1Cc1ccc(OC)cc1 (stereo not drawn)
inactive: all assays above

COC(=O)CCCC1=CC2=C(c3ccccc3)C(=O)C(C)(OC(=O)C3CCCC3)C(=O)C2=CN1C(CO)CO (stereo not drawn)
inactive: all assays above

C[C@H]1Cc2c(COc3ccccc3)nc3c(c2CO1)CN(C(=O)NCCc1c[nH]c2ccccc12)CC3
inactive: all assays above

CCN1C(=O)N[C@@H](CCc2ccccc2)[C@H](C(=O)OC)[C@H]1C
inactive: all assays above

COC(=O)CCC(=O)OC1(C)C(=O)C=C2C=C(C3CC3)N(CCCCO)C=C2C1=O (stereo not drawn)
inactive: all assays above

CC#CCN1c2ccccc2[C@]23C[C@@H](C(=O)OC)N(S(=O)(=O)c4cccs4)C2=NC(C(=O)OC)=C(C(=O)OC)[C@H]13
inactive: all assays above

COC(=O)C1=C(C)N(Cc2ccccc2)C(=O)N[C@H]1c1ccco1
inactive: all assays above

CCOC(=O)CN1C(=O)N[C@@H](c2ccc(Br)cc2)C(C(=O)OC)=C1C
inactive: all assays above

COC(=O)C1=C(C)N(CC2CC2)C(=O)N[C@H]1c1ccccc1
inactive: all assays above

COC(=O)CCC(=O)OC1(C)C(=O)C=C2C=C(C3CC3)N(C3CCCC3)C=C2C1=O (stereo not drawn)
inactive: all assays above

COC(=O)CCCC1=CC2=CC(=O)C(C)(OC(=O)c3cccs3)C(=O)C2=CN1c1ccc(CO)cc1 (stereo not drawn)
inactive: all assays above

CCOC(=O)CN1C(=O)N[C@@H](c2cccs2)C(C(=O)OC)=C1C
inactive: all assays above

CCCCC1=CC2=CC(=O)C(C)(OC(=O)CC)C(=O)C2=CN1c1cccc(C#N)c1 (stereo not drawn)
inactive: [1] | [2] | [4]

CCCCC1=CC2=CC(=O)C(C)(OC(=O)CC)C(=O)C2=CN1C1CCCCC1 (stereo not drawn)
inactive: all assays above

CCN1C(=O)NC(c2ccc(Br)cc2)C(C(=O)OC)=C1C (stereo not drawn)
inactive: all assays above

COC(=O)CCC(=O)OC1(C)C(=O)C2=CN(Cc3ccc4c(c3)OCO4)C(c3ccc(OC)cc3)=CC2=C(Br)C1=O (stereo not drawn)
inactive: all assays above

CCCCC1=CC2=C(c3ccco3)C(=O)C(C)(OC(=O)c3ccc(OC)cc3)C(=O)C2=CN1CCCCO (stereo not drawn)
inactive: [1] | [2] | [4]

COC(=O)C1=C(C)N(Cc2ccccc2)C(=S)NC1c1cccc(F)c1 (stereo not drawn)
inactive: all assays above

COC(=O)CCC(=O)OC1(C)C(=O)C2=CN(Cc3ccccc3)C(c3ccc(OC)cc3)=CC2=C(Br)C1=O (stereo not drawn)
inactive: [1] | [2] | [4]

CC1(OC(=O)c2cnc3ccccc3n2)C(=O)C=C2C=C3CCCN3C=C2C1=O (stereo not drawn)
inactive: [1] | [2] | [4]

C=CC1=C2C=C(C3CC3)N(CCCCO)C=C2C(=O)C(C)(OC(=O)c2ccco2)C1=O (stereo not drawn)
inactive: [1] | [2] | [4]

COCCN1C(=O)N[C@@H](c2cccc(C(F)(F)F)c2)C(C(=O)OC)=C1C
inactive: [1] | [2] | [4]

COC[C@@H](O)[C@@H](OC)[C@H](OC)[C@H](Cc1c(OC)cc(OC)cc1OC)OC
inactive: all assays above

CC(=O)[C@@H]1[C@@H](C)N(Cc2ccccc2)C(=O)N[C@H]1c1cccc(C(F)(F)F)c1
inactive: all assays above

CCCCc1nc2c(c3c1C[C@H](C)OC3)CN(C(=O)Nc1ccc(OC)cc1)CC2
inactive: all assays above

CC(=O)Nc1ccc(S(=O)(=O)N2CCc3nc(COc4ccccc4)c4c(c3C2)CO[C@@H](C)C4)cc1
inactive: all assays above
